The results in this text go back to PubChem BioAssay (NCATS).

Results filed as inconclusive are left out. Values without a mark were called inactive. Activity calls are given as the source filed them. Calls follow the shape of the dose curve; as a rule, active = well fitted inhibition curve with a large enough effect; inconclusive = small, poorly fitted or top-dose-only effect; inactive = flat fitted curve, though single readings scatter.
% is scaled to controls: 0 for no effect and ±100 for the full control effect.

Calcium and integrin-binding protein 1 (Homo sapiens), sequence (Q99828 whole entry, looked up): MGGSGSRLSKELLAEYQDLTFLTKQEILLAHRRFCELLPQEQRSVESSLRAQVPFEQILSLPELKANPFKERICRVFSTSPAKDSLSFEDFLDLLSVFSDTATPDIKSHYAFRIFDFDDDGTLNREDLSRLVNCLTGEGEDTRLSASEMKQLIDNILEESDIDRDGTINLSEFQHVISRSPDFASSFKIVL

The assay concerns the target Calcium and integrin-binding protein 1 (Homo sapiens) (UniProt Q99828). Kind of assay: Primary qHTS for Identification of Calcium Integrin Binding Protein 1 (CIB1) Competitor (AID 1508620). Also: top concentration of the series differs between compounds. Conditions: CIB1-GST / FITC-alphaIIb peptide fluorescence polarization; series mostly up to 57.7 µM; activity change, negative = inhibition: at the top concentration. In a few lines:
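Fluorescence polarization competition: GST-tagged CIB1 (1 uM final) preincubated with compound 15 min at room temperature, then FITC-labelled alphaIIb peptide (100 nM final) added. After 15 min at room temperature, polarization read at Ex 480/Em 540.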
For orientation: qHTS replaces the single test concentration by a dilution series.
`COc1cc(C(C)C)c2c(c1)S(=O)(=O)N(COc1cc(=O)n3cccc(OCCN4CCCCC4)c3n1)C2=O`: the “activity change, negative = inhibition” value is -1.12%. With `CC(C)(C)NC(=O)[C@H]1CN(Cc2cccnc2)CCN1C[C@@H](O)C[C@@H](Cc1ccccc1)C(=O)N[C@H]1c2ccccc2C[C@H]1O`, the “activity change, negative = inhibition” value is -1.45%. Turning to `CN1CCN(c2ccc3nc(-c4c(N)c5c(F)cccc5[nH]c4=O)[nH]c3c2)CC1`, the “activity change, negative = inhibition” value was 0.0456%. Turning to `CC1(C)OC2=C(C(=O)c3ccccc3C2=O)[C@H](NCc2ccccc2)[C@H]1O`, the “activity change, negative = inhibition” value was -5.42%. As to `CCCCN1CCC(CNC(=O)c2c3n(c4ccccc24)CCCO3)CC1`, the “activity change, negative = inhibition” value is -4.75%. As to `CCOc1cc2ncc(C#N)c(Nc3ccc(F)c(Cl)c3)c2cc1NC(=O)C=CCN(C)C`, the “activity change, negative = inhibition” value was 4.95%. On the same count and under the same terms, next, `O=C(C=Cc1cccc(S(=O)(=O)Nc2ccccc2)c1)NO`: -5.15% [at 114 µM]; `CN(C)CC=CC(=O)Nc1cc2c(Nc3ccc(F)c(Cl)c3)ncnc2cc1O[C@H]1CCOC1`: -0.213%; `CN[C@H]1CCc2cc(OC)c(OC)c(OC)c2-c2ccc(OC)c(=O)cc21`: 3.51%. Consider `COc1c(N2C[C@@H]3CCCN[C@H]3C2)c(F)cc2c(=O)c(C(=O)O)cn(C3CC3)c12`, for which the “activity change, negative = inhibition” value was -9.41%.

With `Nc1ccn([C@@H]2O[C@H](CO)[C@H](O)C2(F)F)c(=O)n1`, the “activity change, negative = inhibition” value was -1.38%. The same measure, in the same setting: next, `Cn1cncc1[C@@](N)(c1ccc(Cl)cc1)c1ccc2c(c1)c(-c1cccc(Cl)c1)cc(=O)n2C`: -3.02%. `COc1cc2ncnc(Nc3ccc(F)c(Cl)c3)c2cc1NC(=O)C=CCN1CCCCC1`: the “activity change, negative = inhibition” value was 0.496%. On the same count and under the same terms, next, `CC(C)(C)OC(=O)Nc1ccc(-c2cc(C(=O)NCCCCCCC(=O)NO)no2)cc1`: -0.285%; `C1=CCOCc2cc(ccc2OCCN2CCCC2)Nc2nccc(n2)-c2cccc(c2)OCC1`: -6.07%. Regarding `Nc1ccc(S(=O)(=O)Nc2ncccn2)cc1`, the “activity change, negative = inhibition” value is 1.67%. Regarding `O=C(C=Cc1cccnc1)NCCCCC1CCN(C(=O)c2ccccc2)CC1`, the “activity change, negative = inhibition” value was 0.73%. On to `Clc1cccc(-c2nnnn2Cc2cccnc2)c1Cl`, for which the result was inactive. `Cc1c(CN2CCN(S(C)(=O)=O)CC2)sc2c(N3CCOCC3)nc(-c3cnc(N)nc3)nc12`: the result was inactive.

Take `CC1(C)O[C@@H]2C[C@@H]3[C@H]4C[C@@H](F)C5=CC(=O)C=C[C@]5(C)[C@@]4(F)[C@@H](O)C[C@]3(C)[C@]2(C(=O)CO)O1`: the “activity change, negative = inhibition” value is -4.57%. With `Cc1ccc(S(=O)(=O)Nc2cc(Cl)ccc2C(=O)Nc2nc(-c3ccccc3)cs2)cc1`, the outcome was inactive.

As for `COc1cc(OC2CCN(C)CC2)ccc1Nc1ncc2c(n1)n(C1CCCC1)c(=O)n2C`, the “activity change, negative = inhibition” value was -2.65%. For the compound `CC=C1NC(=O)[C@H]2CSSCCC=C[C@H](CC(=O)N[C@H](C(C)C)C(=O)N2)OC(=O)[C@H](C(C)C)NC1=O`, the “activity change, negative = inhibition” value was 3.2%. In the case of `COC(=O)Nc1ccc(-c2nc(N3CCOCC3)c3cnn(C4CCN(Cc5cccnc5)CC4)c3n2)cc1`, the result was inactive.

In the case of `O=C(O)c1ccc2cc(-c3ccc(O)c(C45CC6CC(CC(C6)C4)C5)c3)ccc2c1`, the “activity change, negative = inhibition” value is -2.29%. Turning to `Nc1ncnc2c1c(-c1cccc(OCc3ccccc3)c1)cn2C1CC(CN2CCCC2)C1` (centres undefined), the result was inactive. Regarding `CC1=C(CO)C(=O)O[C@@H]([C@@H](C)[C@H]2CC[C@H]3[C@@H]4C[C@H]5O[C@]56[C@@H](O)C=CC(=O)[C@]6(C)[C@@H]4CC[C@]23C)C1`, the “activity change, negative = inhibition” value was 2.78%.

For the compound `COc1ccc(C=Cc2cc(OC)c(OC)c(OC)c2)cc1O`, the “activity change, negative = inhibition” value was -2.2%. The same measure, in the same setting: next, `COc1cc(=C2C=c3ccccc3=N2)[nH]c1=Cc1[nH]c(C)cc1C`: 19.9%. As to `CCC[C@H](NC(=O)C(C#N)=Cc1cccc(Br)n1)c1ccccc1`, the “activity change, negative = inhibition” value is -8.26%. On the same count and under the same terms, next, `CC(C)[C@H](C(=O)Nc1ccc(C(=O)NO)cc1)c1ccccc1`: 2.11%. On to `Cc1cnc(Nc2ccc(F)cc2Cl)nc1-c1c[nH]c(C(=O)N[C@H](CO)c2cccc(Cl)c2)c1`, for which the outcome was inactive.

As for `CN(C)c1nc(Cc2ccc(NC(=O)c3ccc4ccccc4c3)cc2)nc(Cl)c1CC(=O)O`, the result was inactive. Same read-out and setting: next, `Nc1cc(C(F)(F)F)c(-c2cc(N3CCOCC3)nc(N3CCOCC3)n2)cn1`: “inactive”. For `CC=CC1=C(C(=O)O)N2C(=O)[C@H](NC(=O)[C@H](N)c3ccc(O)cc3)[C@@H]2SC1`, the “activity change, negative = inhibition” value is -0.391%. Turning to `O=C(CCCCCCNC(=O)c1cnc(N(c2ccccc2)c2ccccc2)nc1)NO`, the outcome was inactive. As for `COc1cc2ncn(-c3cc(OCc4ccccc4C(F)(F)F)c(C(N)=O)s3)c2cc1OC`, the “activity change, negative = inhibition” value is -1.15%. On to `COc1cc2c(Oc3ccc(NC(=O)C4(C(=O)Nc5ccc(F)cc5)CC4)cc3F)ccnc2cc1OCCCN1CCOCC1`, for which the result was inactive.

Turning to `CCCCc1nc2cc(C=CC(=O)NO)ccc2n1CCN(CC)CC`, the “activity change, negative = inhibition” value was -0.706%.
